# Test results as given in article PMC5700166.
# What was measured:
# Assay in all cases: protein-binding microarray (PBM); PBM: ~300 nM protein, 6 mM HEPES pH 7.8, 80 mM KCl, 0.5 mM EDTA, 0.5 mM EGTA, 6% glycerol, 35 ng/ul poly-dIdC, 1% milk, 1 h, room temperature; Ap Aiptasia and Nv Nematostella (sea anemones) / Co Capsaspora / Aq Amphimedon (sponge) / Dm Drosophila / Hu human; RHD is the Rel homology domain; high values mean tight binding
# Details in all cases: dsDNA, one strand shown
# [1] = molecular target: T1, GST-Ap-NF-kB RHD (Exaiptasia pallida (Aiptasia), UniProt A0A913YAJ5 2-422)
# T1 sequence: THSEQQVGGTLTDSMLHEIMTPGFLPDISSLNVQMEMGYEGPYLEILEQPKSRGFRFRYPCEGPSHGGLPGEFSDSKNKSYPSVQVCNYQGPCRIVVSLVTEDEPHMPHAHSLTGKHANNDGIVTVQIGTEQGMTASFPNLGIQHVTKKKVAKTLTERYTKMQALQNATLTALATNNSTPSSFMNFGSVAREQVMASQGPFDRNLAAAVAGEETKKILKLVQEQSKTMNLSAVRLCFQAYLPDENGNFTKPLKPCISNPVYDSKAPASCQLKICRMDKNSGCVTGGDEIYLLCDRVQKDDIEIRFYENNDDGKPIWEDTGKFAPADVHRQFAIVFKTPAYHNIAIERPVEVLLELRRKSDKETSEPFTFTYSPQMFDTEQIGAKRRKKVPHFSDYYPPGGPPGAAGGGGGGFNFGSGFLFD
# [2] = molecular target: T2, GST-Nv-NF-kB (Cys allele) (Nematostella vectensis, UniProt E5G601 2-411)
# T2 sequence: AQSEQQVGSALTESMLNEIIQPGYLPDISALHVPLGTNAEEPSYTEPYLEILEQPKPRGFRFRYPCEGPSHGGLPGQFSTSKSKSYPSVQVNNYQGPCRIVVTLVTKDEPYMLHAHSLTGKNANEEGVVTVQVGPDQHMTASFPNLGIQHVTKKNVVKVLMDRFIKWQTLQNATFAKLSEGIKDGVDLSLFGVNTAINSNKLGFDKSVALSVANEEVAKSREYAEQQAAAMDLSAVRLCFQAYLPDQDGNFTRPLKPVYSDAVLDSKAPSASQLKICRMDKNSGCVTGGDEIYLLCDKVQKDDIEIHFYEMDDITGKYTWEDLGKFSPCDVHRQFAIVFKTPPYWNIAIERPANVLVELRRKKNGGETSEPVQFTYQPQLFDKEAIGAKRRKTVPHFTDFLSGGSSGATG
# [3] = molecular target: T3, GST-Co-NF-kB (Capsaspora owczarzaki, UniProt F1ARL5 200-546)
# T3 sequence: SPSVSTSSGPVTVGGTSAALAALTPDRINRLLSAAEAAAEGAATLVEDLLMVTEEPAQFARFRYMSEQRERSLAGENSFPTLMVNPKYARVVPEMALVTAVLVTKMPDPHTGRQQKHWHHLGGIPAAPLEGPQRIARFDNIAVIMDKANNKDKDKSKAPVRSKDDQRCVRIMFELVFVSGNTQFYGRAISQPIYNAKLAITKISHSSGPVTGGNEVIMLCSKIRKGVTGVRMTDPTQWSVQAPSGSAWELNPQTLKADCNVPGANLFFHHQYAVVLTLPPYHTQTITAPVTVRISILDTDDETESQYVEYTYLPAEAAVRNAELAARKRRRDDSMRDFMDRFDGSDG
# [4] = molecular target: T4, GST-Dm-Relish (Drosophila melanogaster, UniProt Q94527 99-473)
# T4 sequence: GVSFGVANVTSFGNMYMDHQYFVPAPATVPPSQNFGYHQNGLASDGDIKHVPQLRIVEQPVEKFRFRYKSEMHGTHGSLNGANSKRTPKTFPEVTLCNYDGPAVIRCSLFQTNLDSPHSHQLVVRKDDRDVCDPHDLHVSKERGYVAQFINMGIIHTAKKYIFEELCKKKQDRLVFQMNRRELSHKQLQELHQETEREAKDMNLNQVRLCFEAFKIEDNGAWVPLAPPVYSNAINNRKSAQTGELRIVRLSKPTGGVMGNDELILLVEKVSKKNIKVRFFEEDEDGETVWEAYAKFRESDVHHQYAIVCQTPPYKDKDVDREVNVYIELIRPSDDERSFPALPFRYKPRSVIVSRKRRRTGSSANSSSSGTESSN
# [5] = molecular target: T5, GST-Aq-NF-kB (Amphimedon queenslandica, UniProt A9Y5G7 2-389)
# T5 sequence: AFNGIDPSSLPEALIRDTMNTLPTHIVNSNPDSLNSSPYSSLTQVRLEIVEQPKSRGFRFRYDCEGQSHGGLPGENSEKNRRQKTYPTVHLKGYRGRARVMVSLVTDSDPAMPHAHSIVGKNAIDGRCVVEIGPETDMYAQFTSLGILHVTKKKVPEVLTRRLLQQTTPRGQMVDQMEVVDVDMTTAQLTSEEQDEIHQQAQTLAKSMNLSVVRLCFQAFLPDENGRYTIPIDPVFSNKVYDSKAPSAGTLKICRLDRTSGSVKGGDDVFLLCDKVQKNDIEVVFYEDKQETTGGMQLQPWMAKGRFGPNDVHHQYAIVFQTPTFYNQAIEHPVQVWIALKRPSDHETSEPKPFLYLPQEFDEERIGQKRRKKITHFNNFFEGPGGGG
sequence,measurement,setting,value
CCGATTAACATCAGGATTGCCCCTGATGTTAATCGGGTCTTGATTCGCTTGACGCTGCTG,binding signal,[1],2.91 z-score
same,binding signal,[2],4.26 z-score
same,binding signal,[3],1.5 z-score
same,binding signal,[4],2.51 z-score
same,binding signal,[5],5.63 z-score
CCGATTAACATCAGGGGAAGGACTGATGTTAATCGGGTCTTGATTCGCTTGACGCTGCTG,binding signal,[1],4.32 z-score
same,binding signal,[2],4.53 z-score
same,binding signal,[3],4.12 z-score
same,binding signal,[4],8.23 z-score
same,binding signal,[5],5.22 z-score
CCGATTAACATCAGGGGAGAACCTGATGTTAATCGGGTCTTGATTCGCTTGACGCTGCTG,binding signal,[1],6.35 z-score
same,binding signal,[2],4.58 z-score
same,binding signal,[3],5.4 z-score
same,binding signal,[4],5.43 z-score
same,binding signal,[5],5.51 z-score
CCGATTAACATCAGGATAATCCCTGATGTTAATCGGGTCTTGATTCGCTTGACGCTGCTG,binding signal,[1],4.74 z-score
same,binding signal,[2],3.01 z-score
same,binding signal,[3],1.51 z-score
same,binding signal,[4],2.88 z-score
same,binding signal,[5],5.24 z-score
CCGATTAACATCAAACCCCCCCCTGATGTTAATCGGGTCTTGATTCGCTTGACGCTGCTG,binding signal,[1],7.29 z-score
same,binding signal,[2],5.16 z-score
same,binding signal,[3],4.79 z-score
same,binding signal,[4],6.75 z-score
same,binding signal,[5],5.35 z-score
CCGATTAACATCAGGGCAGCCCCTGATGTTAATCGGGTCTTGATTCGCTTGACGCTGCTG,binding signal,[1],4.41 z-score
same,binding signal,[2],4.88 z-score
same,binding signal,[3],1.25 z-score
same,binding signal,[4],4.16 z-score
same,binding signal,[5],7.43 z-score
CCGATTAACATCAAAAGACCCCCTGATGTTAATCGGGTCTTGATTCGCTTGACGCTGCTG,binding signal,[1],6.38 z-score
same,binding signal,[2],5.12 z-score
same,binding signal,[3],3.12 z-score
same,binding signal,[4],8.16 z-score
same,binding signal,[5],6.25 z-score
CCGATTAACATCAACACCCCCCCTGATGTTAATCGGGTCTTGATTCGCTTGACGCTGCTG,binding signal,[1],5.32 z-score
same,binding signal,[2],4.06 z-score
same,binding signal,[3],5.33 z-score
same,binding signal,[4],5.81 z-score
same,binding signal,[5],4.43 z-score
CCGATTAACATCAAATTCCCAAATGATGTTAATCGGGTCTTGATTCGCTTGACGCTGCTG,binding signal,[1],1.72 z-score
same,binding signal,[2],3.62 z-score
same,binding signal,[3],2.55 z-score
same,binding signal,[4],4.57 z-score
same,binding signal,[5],2.31 z-score
CCGATTAACATCAGGCCGTCCCCTGATGTTAATCGGGTCTTGATTCGCTTGACGCTGCTG,binding signal,[1],4.92 z-score
same,binding signal,[2],4.47 z-score
same,binding signal,[3],1.48 z-score
same,binding signal,[4],5.02 z-score
same,binding signal,[5],5.74 z-score
CCGATTAACATCAGAAGTTCCCATGATGTTAATCGGGTCTTGATTCGCTTGACGCTGCTG,binding signal,[1],2.2 z-score
same,binding signal,[2],2.3 z-score
same,binding signal,[3],2.44 z-score
same,binding signal,[4],3.27 z-score
same,binding signal,[5],2.82 z-score
CCGATTAACATCACTAAAATCCCTGATGTTAATCGGGTCTTGATTCGCTTGACGCTGCTG,binding signal,[1],3.37 z-score
same,binding signal,[2],3.38 z-score
same,binding signal,[3],1.18 z-score
same,binding signal,[4],5.48 z-score
same,binding signal,[5],3.65 z-score
CCGATTAACATCAGGCACCCCCCTGATGTTAATCGGGTCTTGATTCGCTTGACGCTGCTG,binding signal,[1],5.14 z-score
same,binding signal,[2],3.21 z-score
same,binding signal,[3],2.79 z-score
same,binding signal,[4],5.16 z-score
same,binding signal,[5],4.88 z-score
